KLK7 zymogen act – activates the human kallikrein-7 zymogen | P49862 | purified proKLK7, EDANS-DABCYL substrate fluorescence; 100% is mature enzyme control, 0% vehicle | activation, % at 7 µM | 370,000 compounds, 0.9% hits | AID 652039;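 active = activation above the mean of all tested compounds plus 3 SD, computed per campaign excluding outliers beyond control limits, cut at about 13% in these data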
ADAM17 inh – inhibitors of human ADAM17. P78536. recombinant ADAM17, EDANS/DABCYL FRET peptide cleavage. inhibition, % at 6.95 µM. 370,000 compounds, 0.83% hits;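 active = inhibition above the mean of compounds lying between control limits plus 3 SD, set per campaign, cut at about 8.5% in these data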;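 note: 0% = DMSO-only wells as the low control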
PLCb3 inh – inhibitors of human phospholipase C beta3 | 370,000 compounds, 0.18% hits | inhibition, % at 12.2 µM | Purified PLC-beta3, fluorogenic substrate, fluorescence | AID 720704; in the data active = inhibition above about 11%;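 note: 0% = median of compound wells on plate and 100% = full blocker control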
ADAM10 inh – ADAM10 inhibition, QFRET primary screen. inhibition, % at 7 µM. 370,000 compounds, 0.62% hits. recombinant ADAM10, EDANS/DABCYL FRET peptide cleavage, 3 h. O14672;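 active = inhibition above a per-campaign cutoff equal to the mean of compounds falling between control-based bounds plus 3 SD, cut at about 20% in these data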;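 note: 0% = DMSO wells while the 100% control is not disclosed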
PLCg1 inh – PLC-gamma1 (human) inhibition, primary screen; P19174; purified PLC-gamma1, fluorogenic substrate, fluorescence; inhibition, % at 12.2 µM; 370,000 compounds, 0.84% hits
PLCg1 ctr – inhibits human PLC-gamma1 in PLC-beta3 counter-screen. shares compounds with PLCg1 inh. purified PLC-gamma1, fluorogenic substrate, fluorescence. inhibition, % at 12.3 µM. 3,300 compounds, 3.1% hits
PLCbeta3 conf – confirmation of human PLC-beta3 inhibitors; AID 743261; inhibition, % at 12.3 µM; 3,300 compounds, 1% hits; shares compounds with PLCg1 inh; purified PLC-beta3, fluorogenic substrate fluorescence; in the data active = inhibition above about 11%
* marks the source's active call; other numbers are inactive results; i = inactive; . = no result shown. An excerpt weighted towards active compounds, which were near 2.9% of everything screened. Cut-off read from the data, not from the text of the source, unless noted: active = inhibition above about 9.5%; inactive = the rest.

SMILES	KLK7 zymogen act	ADAM17 inh	PLCb3 inh	ADAM10 inh	PLCg1 inh	PLCg1 ctr	PLCbeta3 conf
Cc1ccc(-n2ncc3c2CCCC3NC(=O)c2ocnc2C)cc1C (stereo not drawn)	0	-2	-2	-1	1	.	.
O=C(NNC(=O)c1ccccc1F)c1ccc(S(=O)(=O)N2CCCCC2)cc1	-1	-5	-1	-13	3	.	.
O=C(NCC1CCCCC1)c1ccc2sc([C@H]3C[C@H](O)[C@@H](CO)O3)nc2c1	0	1	-2	-9	2	.	.
O=c1ccnc2n1COCS2	0	4	0	5	12*	-5	-1
CC(C)(C)c1ccc(C#C[C@@H]2C=C[C@H]3OC(=O)CC/C=C/CCC(=O)OC[C@H]3O2)cc1	1	-2	-1	-13	-1	.	.
CC1(C(=O)Nc2ccc(F)cc2F)CCN1C(=O)Cc1ccccc1 (stereo not drawn)	0	5	4	2	11*	-3	0
CCN1CCN(C(c2ccccc2)c2nnnn2C(C)(C)C)CC1 (stereo not drawn)	0	-3	0	-2	1	.	.
CCn1c(COc2ccc(C)cc2)nnc1SCC(=O)Nc1ccc(C(=O)OC)cc1	0	1	-1	3	2	.	.
CCOC(=O)[C@@]12CCCC3=C1N(CCC3)C(=O)[C@H]2CC(=O)NCCCCc1ccccc1	1	4	2	0	3	.	.
O=C(CSc1ccccc1)NC1CCCCN(Cc2ccc(Cl)cc2)C1=O (stereo not drawn)	0	-1	-2	-2	-1	.	.
CCCCn1c(=NC(=O)c2cccnc2)c(C(=O)OCC)cc2c(=O)n3ccccc3nc21	4	-224	-207	i	-166	.	.
Cc1cc(=O)oc2cc(OC(=O)c3cncc(Br)c3)ccc12	6	i	i	i	i	.	.
O=C(O)c1cccc2cccc(-c3c4ccc(=O)c(O)c-4oc4c(O)c(O)ccc34)c12	19*	-6	-6	-28	39*	28*	-6
O=S(=O)(NC1CCCC1)c1ccccc1Br	0	5	16*	1	9	-1	0
COc1ccc(N2CCN(S(=O)(=O)c3c(C)noc3/C=C/N(C)C)CC2)cc1	0	-4	-8	-3	3	.	.
Cc1ccc(Sc2nc3c(c(=O)[nH]c(=O)n3C)n2CCc2ccccc2)cc1	0	6	13*	10	5	-2	-2
O=C(OCC#CCSc1nnc(-c2cccc3ccccc23)o1)c1cccc(C(F)(F)F)c1	.	-4	0	-6	-2	.	.
COC(=O)C1CN(C(=O)COc2cc(C)cc(C)c2)c2ccccc2O1 (stereo not drawn)	0	0	-5	13	4	.	.
Cc1cc(C(=O)NNC(=S)NCC(C)C)cs1	0	-18	13*	1	0	-4	14*
CC(C)OC(=O)CSc1nc2c(cc1C#N)CCCCC2	0	-7	-33	-18	-21	.	.
O=C(CN1C(=O)/C(=C/c2ccco2)SC1=S)Nc1ccc(O)c(C(=O)O)c1	1	-12	-26	-18	46*	36*	-17
CC(=C/C(=O)O)/C(=C/c1ccccc1)C(=O)O	0	3	0	3	10*	-4	1
CCOC(=O)[C@]12CCCCC/C=C\1N(Cc1ccc(OC)cc1)C(=O)[C@H]2CC(=O)NCc1cccc2ccccc12	0	7	5	11	3	.	.
Cc1cc(C)cc(CC(=O)N2CCC2(C)C(=O)NS(=O)(=O)Cc2ccccc2)c1 (stereo not drawn)	0	0	-1	4	5	.	.
O=C(CSc1nn(-c2ccccc2)c(=S)s1)Nn1cnnc1	0	-2	4	6	4	.	.
SMILES	KLK7 zymogen act	ADAM17 inh	PLCb3 inh	ADAM10 inh	PLCg1 inh	PLCg1 ctr	PLCbeta3 conf
c1csc(CNCCN2CCOCC2)c1	-1	8	1	0	12*	-6	-3
COc1cc(OC)cc(C(C)c2ccc(C)cc2)c1 (stereo not drawn)	.	-1	3	0	2	.	.
[O-]/C(=C(\C(=S)Nc1cccc2ccccc12)[n+]1cccc(CO)c1)c1ccc(Cl)s1	-2	-8	-14	-32	-16	.	.
CCCS(=O)(=O)NC(=O)C1(C)CCCN(C(=O)c2ccccc2C(F)(F)F)C1 (stereo not drawn)	0	-2	3	0	4	.	.
S=C(NCCN1CCCCC1)Nc1ccccc1	-1	-37	3	5	10*	-7	-3
COc1ccc(C[N+]2=C(N)N[C@@]3(C=C(C)Cn4c(=O)n(-c5ccccc5)c(=O)n43)C2)c(OC)c1	0	0	-3	-4	-1	.	.
O=C(O)C(Cc1ccccc1)n1cnnn1 (stereo not drawn)	0	3	5	5	10*	-5	-2
Cc1ccccc1NC(=O)CNc1ccc(Cl)c(C(F)(F)F)c1	-1	7	16*	16	13*	3	7
COc1ccc(NC(=O)c2sc3cc(C(F)(F)F)cnc3c2-c2cccs2)cc1	0	-3	1	-1	11*	-26	-25
CC(=O)c1ccc(-c2ccc(C(=O)N3CCN(c4ccc(F)cc4)CC3)o2)cc1	1	-7	-19	-57	-17	.	.
Cc1ccc(-c2nnc(SCC(=O)NC3CCCC3)n2C)cc1	0	-2	-10	-2	11*	-9	-2
CCCNC(=O)C(Cc1cccc(Cl)c1)NC(=O)c1ccccc1 (stereo not drawn)	0	4	14*	10	5	-1	2
COc1cccc(C(c2nnnn2-c2c(C)cccc2C)N2CCN(C/C=C/c3ccccc3)CC2)c1OC (stereo not drawn)	-1	7	3	7	4	.	.
COc1ccc(CCNC(=O)CCNS(=O)(=O)c2cccc3nsnc23)cc1OC	1	0	2	0	11*	-4	-4
O=C(Oc1cccc(N2C(=O)CCC2=O)c1)C1CC(=O)N(c2ccc(Br)cc2)C1 (stereo not drawn)	0	4	11*	11	7	-3	3
CCCCN(C(=O)COc1ccc(C)cc1OC)c1c(N)n(CCC)c(=O)[nH]c1=O	0	4	-5	0	12*	-3	-1
COc1ccc(CCNC(=O)C2CC(=O)N(C3CCCCC3)C2)cc1OC (stereo not drawn)	-1	7	-2	-4	11*	-1	0
CCN(C(=O)c1cccs1)c1nnc(-c2ccncc2)s1	10	-16	-6	-29	-5	.	.
O=C(O)c1ccc(N2CCCCCC2)c(N2C(=O)c3ccccc3C2=O)c1	1	8	6	3	14*	-6	-5
O=C(CSc1nnnn1-c1ccccc1)Nc1ccc(Cl)cc1	0	1	4	8	14*	-7	-2
CCCn1c(SCC(=O)N2CCCc3ccccc32)nnc1-c1ccccn1	0	-4	4	-4	12*	0	-2

Screening results deposited in PubChem BioAssay by The Scripps Research Institute Molecular Screening Center.
